# The campaign covered roughly 5,500 compounds. About 2,000 (36%) were called active. Not shown: some 18% with an inconclusive outcome. The list shows a part of the results. Unmarked numbers belong to inactive results. No stated cut-off is given here; in the data, active means normalized growth mostly below about 0.91 (no sharp cut-off); inconclusive means no clear call, values can overlap the other calls; inactive means mostly above about 0.92.
# Experiment: chemical genetic growth profiling, strain panel (AID 1159580);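 further: tested at 20 µM; growth read once vehicle control cultures reached saturation at 30 °C; 1 = growth at the plate median or of vehicle wells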
# Conditions: S. cerevisiae deletion strains, growth OD
structure (smiles),measurement,setting,value
CC(=O)OC/C=C(\C)CC/C=C(\C)CC/C=C(\C)CC/C=C(\C)CC/C=C(\C)CC/C=C(\C)CC/C=C(\C)CC/C=C(\C)CCC=C(C)C,normalized growth,"locus YAL021C, strain ccr4, stronger effect = lower value",0.991
same,normalized growth,"locus YAL026C, strain drs2, stronger effect = lower value",0.973
same,normalized growth,"locus YAL030W, strain snc1, stronger effect = lower value",0.977
same,normalized growth,"locus YBL061C, strain skt5, stronger effect = lower value",0.981
same,normalized growth,"locus YBR009C, strain hhf1, stronger effect = lower value",0.98
same,normalized growth,"locus YBR023C, strain chs3, stronger effect = lower value",0.991
same,normalized growth,"locus YBR171W, strain sec66, stronger effect = lower value",0.98
same,normalized growth,"locus YBR231C, strain swc5, stronger effect = lower value",0.992
same,normalized growth,"locus YBR279W, strain paf1, stronger effect = lower value",0.987
same,normalized growth,"locus YCL011C, strain gbp2, stronger effect = lower value",0.959
same,normalized growth,"locus YCL016C, strain dcc1, stronger effect = lower value",0.981
same,normalized growth,"locus YCL061C, strain MRC1, stronger effect = lower value",0.997
same,normalized growth,"locus YCL069W, strain vba3, stronger effect = lower value",1
same,normalized growth,"locus YCR088W, strain abp1, stronger effect = lower value",0.995
same,normalized growth,"locus YDL005C, strain med2, stronger effect = lower value",0.976
same,normalized growth,"locus YDL040C, strain nat1, stronger effect = lower value",0.998
same,normalized growth,"locus YDR001C, strain nth1, stronger effect = lower value",0.966
same,normalized growth,"locus YDR069C, strain doa4, stronger effect = lower value",0.978
same,normalized growth,"locus YDR137W, strain rgp1, stronger effect = lower value",0.984
same,normalized growth,"locus YDR159W, strain sac3, stronger effect = lower value",1.02
same,normalized growth,"locus YDR195W, strain ref2",0.984
same,normalized growth,"locus YDR297W, strain sur2, stronger effect = lower value",0.993
same,normalized growth,"locus YDR334W, strain swr1, stronger effect = lower value",0.943
same,normalized growth,"locus YDR335W, strain msn5, stronger effect = lower value",0.982
same,normalized growth,"locus YDR392W, strain spt3, stronger effect = lower value",0.976
same,normalized growth,"locus YEL003W, strain gim4, stronger effect = lower value",0.98
same,normalized growth,"locus YEL037C, strain rad23, stronger effect = lower value",0.976
same,normalized growth,"locus YEL061C, strain CIN8 (second series), stronger effect = lower value",0.973
same,normalized growth,"locus YER015W, strain faa2, stronger effect = lower value",0.971
same,normalized growth,"locus YER016W, strain bim1, stronger effect = lower value",0.99
same,normalized growth,"locus YER111C, strain swi4, stronger effect = lower value",0.984
same,normalized growth,"locus YER155C, strain BEM2 (second series), stronger effect = lower value",1
same,normalized growth,"locus YFR010W, strain ubp6, stronger effect = lower value",0.967
same,normalized growth,"locus YGL167C, strain pmr1, stronger effect = lower value",0.981
same,normalized growth,"locus YGL173C, strain kem1, stronger effect = lower value",0.974
same,normalized growth,"locus YGL227W, strain vid30, stronger effect = lower value",0.987
same,normalized growth,"locus YGL240W, strain doc1, stronger effect = lower value",1.01
same,normalized growth,"locus YGL253W, strain hxk2, stronger effect = lower value",0.964
same,normalized growth,"locus YHR013C, strain ard1, stronger effect = lower value",0.969
same,normalized growth,"locus YHR027C, strain rpn1, stronger effect = lower value",0.974
same,normalized growth,"locus YHR030C, strain SLT2, stronger effect = lower value",1.04
same,normalized growth,"locus YHR079C, strain IRE1, stronger effect = lower value",1.04
same,normalized growth,"locus YHR142W, strain chs7, stronger effect = lower value",0.917
same,normalized growth,"locus YJL092W, strain hpr5, stronger effect = lower value",0.985
same,normalized growth,"locus YJL095W, strain BCK1 (second series), stronger effect = lower value",0.987
same,normalized growth,"locus YJL095W, strain BCK1, stronger effect = lower value",1.02
same,normalized growth,"locus YJL115W, strain asf1, stronger effect = lower value",0.951
same,normalized growth,"locus YJL129C, strain trk1, stronger effect = lower value",0.931
same,normalized growth,"locus YJL154C, strain vps35, stronger effect = lower value",0.971
same,normalized growth,"locus YJL164C, strain tpk1, stronger effect = lower value",0.976
same,normalized growth,"locus YJL166W, strain qcr8, stronger effect = lower value",0.99
same,normalized growth,"locus YJL187C, strain SWE1, stronger effect = lower value",0.986
same,normalized growth,"locus YJR066W, strain TOR1, stronger effect = lower value",1.01
same,normalized growth,"locus YKL160W, strain elf1, stronger effect = lower value",0.98
same,normalized growth,"locus YKR026C, strain gcn3, stronger effect = lower value",0.988
same,normalized growth,"locus YKR091W, strain srl3, stronger effect = lower value",0.984
same,normalized growth,"locus YLL001W, strain dnm1, stronger effect = lower value",0.968
same,normalized growth,"locus YLL026W, stronger effect = lower value",0.974
same,normalized growth,"locus YLL041C, strain sdh2, stronger effect = lower value",0.991
same,normalized growth,"locus YLR027C, strain aat2, stronger effect = lower value",0.997
same,normalized growth,"locus YLR113W, strain HOG1, stronger effect = lower value",0.991
same,normalized growth,"locus YLR221C, strain rsa3, stronger effect = lower value",0.942
same,normalized growth,"locus YLR258W, strain gsy2, stronger effect = lower value",0.997
same,normalized growth,"locus YLR262C, strain YPT6 (second series), stronger effect = lower value",0.996
same,normalized growth,"locus YLR320W, strain mms22, stronger effect = lower value",0.991
same,normalized growth,"locus YLR342W, strain FKS1, stronger effect = lower value",0.99
same,normalized growth,"locus YLR357W, strain rsc2, stronger effect = lower value",0.987
same,normalized growth,"locus YLR370C, strain arc18, stronger effect = lower value",0.994
same,normalized growth,"locus YLR384C, strain iki3, stronger effect = lower value",0.985
same,normalized growth,"locus YML120C, strain ndi1, stronger effect = lower value",0.977
same,normalized growth,"locus YMR058W, strain fet3, stronger effect = lower value",0.984
same,normalized growth,"locus YMR125W, strain sto1, stronger effect = lower value",0.939
same,normalized growth,"locus YMR129W, stronger effect = lower value",0.982
same,normalized growth,"locus YMR205C, strain PFK2, stronger effect = lower value",0.958
same,normalized growth,"locus YMR231W, strain pep5, stronger effect = lower value",0.989
same,normalized growth,"locus YNL071W, strain lat1, stronger effect = lower value",0.987
same,normalized growth,"locus YNL183C, strain NPR1, stronger effect = lower value",1.01
same,normalized growth,"locus YNL209W, strain ssb2, stronger effect = lower value",1
same,normalized growth,"locus YNL248C, strain rpa49, stronger effect = lower value",0.964
same,normalized growth,"locus YNL322C, strain KRE1 (second series), stronger effect = lower value",0.97
same,normalized growth,"locus YNR049C, strain mso1, stronger effect = lower value",0.975
same,normalized growth,"locus YOR001W, strain rrp6, stronger effect = lower value",1
same,normalized growth,"locus YOR070C, strain gyp1, stronger effect = lower value",0.984
same,normalized growth,"locus YOR080W, strain dia2, stronger effect = lower value",0.978
same,normalized growth,"locus YOR083W, strain WHI5, stronger effect = lower value",0.97
same,normalized growth,"locus YOR106W, strain vam3, stronger effect = lower value",0.909
same,normalized growth,"locus YOR231W, strain MKK1, stronger effect = lower value",1.02
same,normalized growth,"locus YOR265W, strain rbl2, stronger effect = lower value",0.996
same,normalized growth,"locus YOR270C, strain vph1, stronger effect = lower value",0.879
same,normalized growth,"locus YOR290C, strain snf2, stronger effect = lower value",0.941
same,normalized growth,"locus YPL051W, strain arl3, stronger effect = lower value",1
same,normalized growth,"locus YPL078C, strain atp4, stronger effect = lower value",0.977
same,normalized growth,"locus YPL106C, strain sse1, stronger effect = lower value",0.997
same,normalized growth,"locus YPL240C, strain hsp82, stronger effect = lower value",0.968
same,normalized growth,"locus YPL256C, strain CLN2, stronger effect = lower value",1.02
CC(C)=CCC/C(C)=C/CC/C(C)=C/CSc1ccccc1C(=O)O,normalized growth,"locus YAL013W, strain DEP1, stronger effect = lower value",0.944
same,normalized growth,"locus YAL040C, strain CLN3, stronger effect = lower value",1.04
same,normalized growth,"locus YCL061C, strain MRC1 (second series), stronger effect = lower value",0.938 (active)
same,normalized growth,"locus YDR363W, strain ESC2, stronger effect = lower value",0.896
same,normalized growth,"locus YER002W, strain NOP16, stronger effect = lower value",0.958
same,normalized growth,"locus YGR078C, strain PAC10, stronger effect = lower value",0.928
same,normalized growth,"locus YGR229C, strain SMI1, stronger effect = lower value",0.742 (active)
same,normalized growth,"locus YNL175C, strain NOP13, stronger effect = lower value",0.956
same,normalized growth,"locus YNL197C, strain WHI3, stronger effect = lower value",0.965
same,normalized growth,"locus YNL224C, strain SQS1, stronger effect = lower value",0.974
same,normalized growth,"locus YOR083W, strain WHI5 (second series), stronger effect = lower value",0.855 (active)
